Screening results deposited in PubChem by National Center for Advancing Translational Sciences (NCATS).
Rows were chosen to be rich in hits. Some 7.5% of all compounds tested hit in one or more screens of this group.
NPC1 prom act = activators of NPC1 promoter; AID 485313; Potency, µM (top dose mostly 9.22 µM), for inactives: top-dose activation, most hits filed as activators; Huh7 NPC1 promoter luciferase reporter, 24 h; 320,000 compounds, 2.4% hits; further: % of control where 0% means no effect; nearly all actives have a fitted effect of over 60% in size
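NPC1 promoter–luciferase Huh7 cells; 24 h compound; luminescence.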
SMN2 splice up = SMN2 splice variant enhancement. HEK293 SMN2-luciferase splicing reporter, luminescence, 30-36 h. Potency, µM (series often up to 46.1 µM), inactives show top-dose activity change, positive = activation, hits mostly activators. 210,000 compounds, 2.8% hits; further: % of control where 0% means no effect; nearly all actives have a fitted effect of over 55% in size
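HEK293 cells carry an SMN2 […]–luciferase reporter in which exon 7 inclusion puts luciferase in frame. Cells were plated 10-12 h before compound addition, then incubated 30-36 h at 37C. ONE-Glo luminescence was read; sodium butyrate at 4.5 mM final served as control.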
Rab9 prom act = Rab9 promoter activation. 320,000 compounds, 2.8% hits. Huh7 Rab9 promoter-luciferase reporter, luminescence, 24 h. Potency, µM (highest dose often 9.22 µM), inactives show top-dose activation, negative = inhibition, most hits filed as activators. AID 485297; further: % of control where 0% means no effect; nearly all actives have a fitted effect of over 60% in size
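Promoter activation is measured as luciferase luminescence in Huh7 cells stably transfected with a Rab9 promoter–luciferase construct, following 24 h compound exposure at 37 °C and 10 min reagent incubation at ambient temperature.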
ELG1 genotox = genotoxicity induction in ELG1-luciferase HEK293T cells; HEK293T ELG1-luciferase reporter, luminescence, 16 h; Potency, µM (titrated, usually from 46 µM), without a hit: at the highest dose activity change, positive = activation, hits mostly activators; 330,000 compounds, 1.3% hits; AID 504466; further: % of control where 0% means no effect; nearly all actives have a fitted effect of over 60% in size
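Reporter readout depends on ELG1 protein level, which increases with genetic stress. After 16 hr compound exposure at 37 °C, luciferase activity was quantified using ONE-Glo.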
Luc counter = counter-screen: inhibitors of Kinase-Glo firefly luciferase; 200,000 compounds, 0.28% hits; Potency, µM (doses to about 38.3 µM), without a hit: at the top dose activity change, negative = inhibition, actives largely listed as inhibitors; Kinase-Glo luciferase, ATP luminescence, 8 min; Q27757; AID 1379; further: on the % scale 0 is the no-effect control and ±100 the full control effect; nearly all actives have a fitted effect of over 60% in size
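Luminescence was the read-out, taken after 8-minute incubation at ambient temperature. Luciferase turned over luciferin with 10 uM ATP in imidazole pH 7.2 buffer containing KCl, MgCl2, Tween 20 and BSA.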
FLuc counter = counter-screen for miR-21 project: firefly luciferase inhibitors or activators; AID 588342; 360,000 compounds, 6.9% hits; purified FLuc, Km substrates, luminescence inhibition; P08659; Potency, µM (series often up to 57.5 µM), inactives show top-dose activity change, negative = inhibition, hits mostly inhibitors;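 further: plate controls were vehicle for no effect and reference inhibitor for full effect; nearly all actives have a fitted effect of over 55% in size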
Target sequence (P08659 whole entry, looked up): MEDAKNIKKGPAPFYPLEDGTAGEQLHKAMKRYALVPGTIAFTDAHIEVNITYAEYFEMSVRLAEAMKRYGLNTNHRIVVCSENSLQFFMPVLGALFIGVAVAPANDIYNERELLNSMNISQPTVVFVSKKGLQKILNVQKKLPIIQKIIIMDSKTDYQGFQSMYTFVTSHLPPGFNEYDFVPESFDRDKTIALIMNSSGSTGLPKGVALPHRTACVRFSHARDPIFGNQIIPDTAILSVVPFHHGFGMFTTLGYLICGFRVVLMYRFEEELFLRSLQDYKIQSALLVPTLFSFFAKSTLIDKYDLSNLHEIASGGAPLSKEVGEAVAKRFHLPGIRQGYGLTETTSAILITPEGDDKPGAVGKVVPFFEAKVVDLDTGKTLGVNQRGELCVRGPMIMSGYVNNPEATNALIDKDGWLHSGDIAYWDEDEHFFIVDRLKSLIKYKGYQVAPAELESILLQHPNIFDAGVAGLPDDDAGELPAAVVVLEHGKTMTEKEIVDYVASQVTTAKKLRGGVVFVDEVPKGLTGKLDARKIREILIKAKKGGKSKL
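Purified P. pyralis luciferase (10nM final) with 10uM D-luciferin and 10uM ATP (Km levels) in 50mM Tris acetate pH 7.5, 10mM Mg acetate, 0.01% Tween-20, 0.05% BSA; qHTS 6-point titration, ~60 µM downward; luminescence read.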
* hit, by the source's call; ? = inconclusive; . = no result given; [ ] = dose if it differs, or a comment. The call rests on the fitted dose curve; in most records, active means well fitted curve in the direction sought with a large enough effect; inconclusive means small, poorly fitted or top-dose-only effect, or another doubt; inactive means no such curve, though single readings can be large; an effect the other way counts as inactive or inconclusive. Potency means the concentration at half of the fitted maximal effect.

SMILES	NPC1 prom act	SMN2 splice up	Rab9 prom act	ELG1 genotox	Luc counter	FLuc counter
CCSc1nnc(NC(=O)CC)s1	0%	-5%	-5%	-3%	0%	0%
CCC(=O)Nc1cccc(NC(=O)c2cc3ccccc3o2)c1	2µM*	?	0.71µM*	?	-14%	2.4µM*
O=C(O)c1cccc(N/N=C/c2cn(-c3ccccc3)nc2-c2cccs2)c1	3.5µM*	14µM*	2µM*	?	-6%	1.3µM*
Cc1c(C(=O)N2CCCCC2)c(S(=O)(=O)Nc2ccc(F)cc2F)c(C)n1C	0%	.	-3%	-2%[9.26 µM]	.	-2%
O=C(NCc1ccco1)C(=O)NCC(c1ccco1)N1CCOCC1 (configuration not stated)	-3%	-41%	2%	2%	3%	-1%
NNC(=O)c1cc2cc3ccccc3nc2s1	8%	1%	26%	-1%	-2%	21µM*
C/C(=N/OC(=O)c1ccccc1Br)c1ccc(C)cc1	18%	.	17%	?	.	2.7µM*
Cc1ccccc1C(=O)Nc1cccc(C(=O)N/N=C/c2ccc3c(c2)OCO3)c1	17%	.	?	7%	.	3µM*
Cc1nn(C(C)C(=O)N2CCN(c3ccc(Cl)cc3)CC2)c(=O)c2cc3occc3n12 (configuration not stated)	.	-11%	.	.	.	-12%
COc1ccccc1CN1C(=O)c2ccccc2C1C(=O)NC1CCC(C)CC1 (configuration not stated)	2%	1%	-3%	-2%	2%	-4%
O=C(O)c1ccc(/C=C/c2ccc3cccc(O)c3n2)cc1	3.5µM*	22µM*	3.5µM*	?	-13%	2.4µM*
Cc1csc2c(N3CCN(C(=O)NC(C)(C)C)CC3)ncnc12	-4%	.	-8%	-9%	.	-2%
CCOC(=O)c1ccccc1NC(=O)Cn1c(=O)n(CCC(=O)N2CCc3ccccc3C2)c(=O)c2ccccc21	.	-5%	.	.	.	3%
COCC(=O)OCC(=O)Nc1ccc(Cl)cc1[N+](=O)[O-]	-10%	2%	-4%	3%	0%	-4%
Cc1cccc(NC(=O)CCN2C(=O)c3ccccc3C2=O)c1	2%	.	-6%	-2%	.	-11%
CC1C(=O)N2CCCc3cc(S(=O)(=O)N4CCN(c5cccc(Cl)c5)CC4)cc1c32 (configuration not stated)	3%	.	-8%	-6%	.	0%
O=C(Nc1nccs1)c1ccc(COc2ccccc2Br)o1	27%	-16%	?	?	1%	19µM*
COc1ccc(NC(=O)Cn2c(=O)n(Cc3ccccc3)c(=O)c3oc4ccccc4c32)cc1Cl	.	.	.	.	.	2.4µM*
CC(=O)Nc1ccc(-c2csc(N/N=C(/C)c3ccccc3)n2)cc1	24%	.	10%	-11%	.	21µM*
O=C(Cn1c(=O)c2ccccc2n(CC(=O)Nc2ccc(F)cc2)c1=O)NCCc1ccccc1	.	-11%	.	.	.	-7%
Cc1cc(/C=C2/C(=N)N3C(c4ccccc4)=CSC3=NC2=O)c(C)n1-c1ccccc1	16%	6%	12%	-1%	-1%	2.4µM*
O=C(CSc1ccc2nc(-c3ccccc3)cn2n1)Nc1cccc(F)c1	.	.	.	.	.	7.6µM*
CCNC(=S)N(CCCO)Cc1cc2cc3c(cc2[nH]c1=O)OCCO3	-5%	.	-3%	5%	.	1%
Cc1nc(-c2cc(-c3ccc(Cl)cc3)no2)cs1	1.1µM*	.	0.56µM*	?	.	1.2µM*
Cc1cc(=O)[nH]c2nnc(-c3ccc(Cl)cc3)n12	2.8µM*	.	?	?	.	3.4µM*
SMILES	NPC1 prom act	SMN2 splice up	Rab9 prom act	ELG1 genotox	Luc counter	FLuc counter
CCCn1c(=O)[nH]c(=O)c2c(C(=O)OCC)cc(-c3cccs3)nc21	9%	2%	-1%	13%	5%	?
O=C(O)[C@H]1C(=CCO)O[C@H]2CC(=O)N12	.	-16%	.	.	-2%	.
COC(=O)c1ccc(OCC(=O)c2ccccc2)cc1	3.2µM*	13µM*	3.2µM*	?	-12%	7.6µM*
CC1CCc2c(C(=O)NCc3ccccn3)csc2C1 (configuration not stated)	?	?	22%	?	-1%	21µM*
C/C(=N\NC(=O)c1cc(C)[nH]n1)c1ccc(-c2ccccc2)cc1	26%	.	17%	14%	.	-17%
COCCOC(=O)CSc1ncccc1-c1nc2cc(C)c(C)cc2[nH]1	?	16µM*	3.5µM*	?	13µM*	2.1µM*
COCCCNC(=O)/C(C#N)=C/c1ccc(F)cc1	-4%	13%	1%	0%	-1%	-14%
CCC(C)(C)c1ccc(OC(=O)c2cccnc2Cl)cc1	-1%	.	6%	?	.	4.8µM*
Cc1csc(NC(=O)c2cn3ccccc3n2)n1	?	0.63µM*	?	0.73µM*	10µM*	2.1µM*
O=C(CSc1nc2ccccc2o1)Nc1nncs1	0%	-20%	-3%	5%	-1%	-15%
O=C(Nc1ccccc1F)C1COc2ccccc2O1 (configuration not stated)	-1%	.	0%	?	.	?
Clc1cccc(CNc2cc(-c3ccccc3)nc3nncn23)c1	.	1%	.	.	.	-1%
N/C(=N\OC(=O)/C=C/c1ccccc1)c1ccccn1	?	13µM*	2.5µM*	4.1µM*	11µM*	0.67µM*
CCOC(=O)c1sc(N/N=C/c2cc(Br)c(O)c(OC)c2)nc1C	10%	.	2%	0%	.	?
CCc1ccc(N=C2NC(=O)/C(=C/c3ccc(OCC(=O)O)cc3)S2)cc1	2%	.	-11%	-1%	.	6µM*
CCN=c1scc(-c2cccs2)n1/N=C/c1cc(OC)ccc1O	2µM*	?	?	?	-2%	2.4µM*
O=C(Cc1ccccc1)Nc1cc([N+](=O)[O-])ccc1N1CCOCC1	-3%	-9%	-4%	-6%	-2%	6%
Cc1ccc(NC(=O)CC2Nc3ccccc3NC2=O)cc1Cl (configuration not stated)	15%	-5%	23%	?	2%	24µM*
Cn1c(N)c(C(=O)Nc2cccc(Cl)c2)c(=O)n(C)c1=O	2%	.	6%	8%	.	5.4µM*
O=C(CC(SCCO)c1ccc2c(c1)OCO2)c1cccs1 (configuration not stated)	?	24%	4µM*	?	10%	13µM*
CCc1nn2c(=O)cc(COC(=O)c3cc(Cl)c(OC)c(OC)c3)nc2s1	-1%	.	-2%	1%	.	4%
Fc1cccc2sc(Nc3nnc(-c4ccco4)o3)nc12	4µM*	3.5µM*	2.5µM*	2.6µM*	-5%	11µM*
